Laboratory results reported in article PMC5540273 (PLoS ONE, 2017).

Key:
Conditions in all cases: concentration: 1 μM,replicates: in singlicate; n = 1
PIK3C2G = tested on: PIK3C2G
PIK3CA = tested on: PIK3CA
PIK3CB = tested on: PIK3CB
PIK3CD = tested on: PIK3CD
PIK3CG = tested on: PIK3CG
PIK4CB = tested on: T1, PIK4CB
T1 construct: gene PI4KB

PIKFYVE = tested on: PIKFYVE
PIM1 = tested on: PIM1
PIM2 = tested on: PIM2
PIM3 = tested on: PIM3
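Note: KINOMEscan kinase panel screen.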

Structure (SMILES) | %Inh (PIK3C2G) [%] | %Inh (PIK3CA) [%] | %Inh (PIK3CB) [%] | %Inh (PIK3CD) [%] | %Inh (PIK3CG) [%] | %Inh (PIK4CB) [%] | %Inh (PIKFYVE) [%] | %Inh (PIM1) [%] | %Inh (PIM2) [%] | %Inh (PIM3) [%]
Cc1nnc(-c2ccc3occ(-c4ccc(S(C)=O)cc4)c3n2)o1 (stereo not drawn) | 0 | 0 | 8 | 0 | 0 | 0 | 0 | 0 | 3 | 4
c1ccc(Oc2ccc(Nc3ccnc4ccc(-c5ccccn5)cc34)cc2)cc1 [GW407034] | 0 | 0 | 27 | 0 | 0 | 0 | 0 | 9 | 0 | 0
NC(=O)c1ccc(-c2cc3ncnc(SCC(=O)O)c3s2)cc1 | 20 | 0 | 15 | 0 | 0 | 0 | 42 | 7 | 22 | 22
N#Cc1cccc(C(=O)NC2CCN(c3ccnc(Nc4ccc(F)cc4)n3)C2)c1 (stereo not drawn) [GSK1379708] | 0 | 0 | 0 | 0 | 0 | 0 | 0 | 0 | 0 | 0
FC(F)(F)c1cc(Br)cc(Nc2nccc(-c3cnn4ncccc34)n2)c1 [GW810578] | 25 | 3 | 16 | 51 | 10 | 30 | 10 | 25 | 0 | 23
Cc1ccc2c(-c3ccnc(Nc4ccc(C(F)(F)F)cc4)n3)cnn2n1 [GW819776] | 0 | 2 | 0 | 0 | 48 | 33 | 23 | 10 | 0 | 0
CN(c1cccc(CNc2nc(Nc3ccc4c(c3)CC(=O)N4)ncc2C(F)(F)F)c1)S(C)(=O)=O | 0 | 0 | 0 | 0 | 0 | 0 | 31 | 12 | 0 | 3
Cc1ccc(C(=O)Nc2ccc(Oc3ccc4nc(NC(=O)C5CC5)cn4c3)c(F)c2)c(=O)n1-c1ccccc1 | 0 | 0 | 0 | 0 | 0 | 0 | 14 | 1 | 0 | 0
CC(C)c1nc(-c2cccc(NS(=O)(=O)c3ccccc3)c2)c(-c2ccnc(Nc3ccc4c(c3)CN(C)CC4)n2)s1 [GSK1649598] | 0 | 10 | 11 | 25 | 4 | 33 | 56 | 28 | 0 | 18
O=C(Nc1n[nH]c2cc(-c3ccco3)ccc12)C1CC1 [SB-737447] | 17 | 0 | 0 | 0 | 0 | 18 | 1 | 6 | 0 | 22
C[C@@H](Oc1cc(-n2cnc3ccc(-c4ccncc4)cc32)sc1C(N)=O)c1ccccc1Cl [GSK483724] | 6 | 53 | 68 | 87 | 97.7 | 79 | 95.1 | 46 | 64 | 23
O=C1NCCc2[nH]c(-c3ccncc3)cc21 | 0 | 7 | 45 | 0 | 12 | 20 | 38 | 28 | 23 | 37
Cn1cc(-c2cccc3c(N)c(C(N)=O)nnc23)cn1 | 26 | 0 | 0 | 20 | 18 | 16 | 0 | 0 | 0 | 0
COC(=O)c1cccc(NC(=O)NC2CCN(c3ccnc(Nc4cc(OC)c(OC)c(OC)c4)n3)C2)c1 (stereo not drawn) [GSK1379767] | 0 | 0 | 9 | 35 | 21 | 47 | 28 | 17 | 0 | 0
CCn1c(-c2nonc2N)nc2cncc(CNC3CCNCC3)c21.Cl [SB-747651] | 0 | 0 | 0 | 2 | 0 | 15 | 0 | 93.4 | 81 | 80
COc1cc(Nc2nccc(N3CCC(NC(=O)c4cccc(C#N)c4)C3)n2)cc(OC)c1OC (stereo not drawn) [GSK1379751] | 0 | 0 | 0 | 0 | 0 | 3 | 9 | 0 | 0 | 0
Nc1nccc(-c2ccc3c(N)n[nH]c3c2)n1 [GSK1034945] | 0 | 5 | 0 | 3 | 2 | 0 | 0 | 9 | 0 | 7

Structure (SMILES) | %Inh (PIK3C2G) [%] | %Inh (PIK3CA) [%] | %Inh (PIK3CB) [%] | %Inh (PIK3CD) [%] | %Inh (PIK3CG) [%] | %Inh (PIK4CB) [%] | %Inh (PIKFYVE) [%] | %Inh (PIM1) [%] | %Inh (PIM2) [%] | %Inh (PIM3) [%]
CCN1CCN(CCCC(=O)Nc2n[nH]c3nc(-c4ccc(O)cc4)c(Br)cc23)CC1 [SB-731579] | 16 | 0 | 0 | 44 | 6 | 16 | 14 | 57 | 89 | 72
Cc1cccc2c(-c3ccncc3)c(-c3ccc(F)cc3)nn12.Cl [GW461487] | 0 | 0 | 0 | 0 | 0 | 0 | 0 | 18 | 0 | 0
O=C(NOCC1CC1)c1cc(Br)c(F)c(F)c1Nc1ccc(I)cc1Cl | 0 | 0 | 0 | 0 | 0 | 0 | 41 | 0 | 9 | 1
COC(=O)Nc1nc2cc(Oc3ccc(NC(=O)Nc4cc(C(F)(F)F)ccc4Cl)cc3)ccc2[nH]1.Cl [GW697465] | 0 | 0 | 16 | 4 | 0 | 0 | 20 | 30 | 0 | 22
Cl.Nc1n[nH]c2cc(-c3ccccn3)ccc12 [GSK2189892] | 0 | 0 | 0 | 0 | 0 | 0 | 0 | 0 | 0 | 0
COc1cc2c(Nc3ccc(NC(=O)c4ccccc4)cc3)ncnc2cc1OCCCN1CCOCC1 [GSK301329] | 0 | 0 | 0 | 0 | 0 | 0 | 0 | 0 | 0 | 0
O=C(Nc1cccc(Oc2ccc3nccn3n2)c1)Nc1cccc(C(F)(F)F)c1 | 0 | 0 | 0 | 5 | 18 | 0 | 0 | 0 | 10 | 0
O=C(Nc1ccccc1)c1cccc(Oc2ccc3nccn3n2)c1 | 6 | 0 | 0 | 11 | 0 | 68 | 0 | 0 | 5 | 0
CN1CCN(CCNc2nc3cc(Oc4ccc(NC(=O)Nc5cc(C(F)(F)F)ccc5F)cc4)ccc3[nH]2)CC1.Cl.Cl [GW768504] | 0 | 0 | 0 | 0 | 0 | 0 | 0 | 10 | 2 | 0
CC(C(=O)NC1CCN(c2ccnc(Nc3ccc(F)cc3)n2)C1)c1ccc(Cl)cc1 (stereo not drawn) [GSK1379713] | 0 | 0 | 0 | 15 | 0 | 0 | 9 | 9 | 0 | 0
Cn1ccc2ncnc(Oc3ccc(NC(=O)Nc4cc(C(C)(C)C)on4)c(Cl)c3)c21 | 48 | 5 | 8 | 12 | 4 | 0 | 19 | 1 | 0 | 11
CC(=O)Nc1nc2cnc(Nc3cc(NC(=O)c4cccc(CC(C)(C)C#N)c4)ccc3C)nc2s1 | 60 | 11 | 66 | 54 | 8 | 27 | 0 | 16 | 8 | 22
C[C@@H](Oc1cc(-n2cnc3cc(-c4cnn(C)c4)ccc32)sc1C(N)=O)c1ccccc1Cl [GSK580432] | 0 | 0 | 0 | 32 | 24 | 0 | 61 | 20 | 0 | 18
COc1cc2ncn(-c3cc(OCC4CCCCC4)c(C(N)=O)s3)c2cc1OC [GSK204559] | 38 | 0 | 0 | 0 | 5 | 0 | 0 | 0 | 0 | 11
COc1ccc(Nc2nccc(N3CCC(NC(=O)c4cccc(C#N)c4)C3)n2)cc1 (stereo not drawn) [GSK1379730] | 0 | 0 | 0 | 25 | 0 | 0 | 0 | 0 | 0 | 0
CS(=O)(=O)Nc1ccc(-c2ccnc3[nH]ccc23)cc1 [GSK993273] | 3 | 0 | 0 | 8 | 7 | 10 | 0 | 28 | 0 | 12
